{"source": "PubChem BioAssay AID624483", "about": "(NMMLSC, 2012)", "note": "Among all 360,000 compounds or so, about 11,000 (3.1%) were called active. Not shown: some 2% with an inconclusive outcome. This is one part of a sample in which actives are shown more often than they occur. Values without a mark were called inactive. Rule as the data show it: active = fluorescence intensity above about 16000; inconclusive = no clear call, values can overlap the other calls; inactive = below that."}
{"test": "counter-screen for toxin protease inhibitors: compound fluorescence, primary screen, artefact control for toxin protease inhibitor project, biochemical, multiplex microsphere, HTS (AID 624483)", "details": "compound autofluorescence counterscreen, microsphere flow cytometry; active compounds read high"}
{"smiles": "Cc1ccccc1CSc1nnc(CCCCCNC(=O)OC(C)(C)C)o1", "fluorescence intensity": 3660}
{"smiles": "CS(=O)(=O)N(CC(=O)N1CCOCC1)c1cccc(Cl)c1Cl", "fluorescence intensity": 4130}
{"smiles": "NNC(=O)CSc1nnc(-c2ccccc2)n1-c1ccccc1", "fluorescence intensity": 3710}
{"smiles": "COC(=O)c1ccc2nc(-c3cccc(Br)c3)c(Cc3ccc(OC)cc3C)n2c1", "fluorescence intensity": 5220}
{"smiles": "COc1ccc(/C=N/n2nnnc2N)cc1OC", "fluorescence intensity": 4170}
{"smiles": "CC(C)(C)OC(=O)N1CCN(C(=O)c2[nH]c(C(F)(F)F)nc2-c2ccccc2)CC1", "fluorescence intensity": 5720}
{"smiles": "COC(=O)c1ccc(C2C(Oc3ccccc3C)C(=O)N2CCc2ccc(OC)c(OC)c2)cc1", "note": "(stereo unspecified)", "fluorescence intensity": 2780}
{"smiles": "CC(=O)c1ccc(-n2nnnc2SCC(=O)N2CCN(C(=O)c3ccco3)CC2)cc1", "fluorescence intensity": 2310}
{"smiles": "CCc1sc(C(=O)N2CCN(CC(=O)Nc3cccc(F)c3)CC2)cc1C", "fluorescence intensity": 3730}
{"smiles": "O=C(Nc1ccc(Cl)cc1)c1csc([C@H]2C[C@H](O)[C@@H](CO)O2)n1", "fluorescence intensity": 2790}
{"smiles": "C=CCn1c(C)cc(C2=NNC(=NCC)SC2)c1C", "fluorescence intensity": 2100}
{"smiles": "CCOC(=O)c1cccc(NC(=O)CCc2c(C)nc3ncnn3c2C)c1", "fluorescence intensity": "17600 (active)"}
{"smiles": "CSCC(NS(=O)(=O)c1ccc(C)cc1)C(=O)O", "note": "(stereo unspecified)", "fluorescence intensity": 4880}
{"smiles": "O=C(NCCN1CCOCC1)c1ccccc1N1C(=O)[C@@H]2Cc3c([nH]c4ccccc34)C(c3cccc(Cl)c3)N2C1=O", "note": "(stereo partly specified)", "fluorescence intensity": 5120}
{"smiles": "Cc1noc(C)c1S(=O)(=O)N(C)C[C@H]1OCCCC[C@@H](C)Oc2ccc(NC(=O)CCCN(C)C)cc2C(=O)N([C@H](C)CO)C[C@@H]1C", "fluorescence intensity": 3820}
{"smiles": "CCN(C(=O)CN1CCN(Cc2ccccc2)CC1)c1c(N)n(Cc2ccccc2)c(=O)[nH]c1=O", "fluorescence intensity": 3390}
{"smiles": "CCn1nc(C)c(NC(=O)/C=C/c2ccc(OC)c(COc3ccc(Br)cc3)c2)c1C", "fluorescence intensity": "24100 (active)"}
{"smiles": "CC1(C(=O)Nc2cccc3cccnc23)CCN1C(=O)CCC1CCCC1", "note": "(stereo unspecified)", "fluorescence intensity": 3540}
{"smiles": "C=C(C)C1CC=C(C)/C(=N\\NC(=O)CNc2ccccc2OC)C1", "note": "(stereo unspecified)", "fluorescence intensity": 2580}
{"smiles": "CC(=O)NS(=O)(=O)c1ccc(N/C(N)=N/c2nc(C)cc(C)n2)cc1", "fluorescence intensity": 3910}
{"smiles": "Cc1oc(-c2ccccc2F)nc1CS(=O)(=O)CC(=O)NCCCN(C)C1CCCCC1", "fluorescence intensity": "17000 (active)"}
{"smiles": "CC(C)(C)Nc1c(N)c(=O)oc2ccccc12", "fluorescence intensity": "17700 (active)"}
{"smiles": "CC(=O)Nc1ccc(S(=O)(=O)NCCc2ccccc2)cc1", "fluorescence intensity": 11200}
{"smiles": "Cc1ccc(NC(=O)Nc2ccc3oc(C)nc3c2)cc1", "fluorescence intensity": 4170}
{"smiles": "COc1ccccc1N1CCN(Cc2cc(OC)c3c(c2)OCO3)CC1", "fluorescence intensity": 3350}
{"smiles": "CNC(=S)N1N=C(c2ccccc2)CC1c1ccc(Br)cc1", "note": "(stereo unspecified)", "fluorescence intensity": "23900 (active)"}
